The values that follow come from PubChem BioAssay AID2227 (Johns Hopkins Ion Channel Center, 2009).

SMILES strings stand for the structures. Among all 310,000 compounds or so, about 1,300 (0.42%) were called active.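 How the source made its calls: active means B-score of calcium response area above 5 SD of library B-scores, with initial fluorescence ratio within 5 SD of library; inactive means the rest.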 The entries come from a sample that favours actives as a whole.

The target in this assay is Short transient receptor potential channel 4 (Mus musculus) (UniProt Q9QUQ5). As to the kind of experiment: positive allosteric modulators of TRPC4, primary screen, cell-based, mouse TRPC4beta, HEK293 mu-opioid, Fluo-4 calcium (AID 2227).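 On B-score: B-score of integrated fluorescence ratio over time as area under calcium response.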 Conditions: DAMGO EC20, Fluo-4 Ca2+ flux, at 10 µM; hits give high values.
Short transient receptor potential channel 4 (Mus musculus), sequence (Q9QUQ5 whole entry, looked up): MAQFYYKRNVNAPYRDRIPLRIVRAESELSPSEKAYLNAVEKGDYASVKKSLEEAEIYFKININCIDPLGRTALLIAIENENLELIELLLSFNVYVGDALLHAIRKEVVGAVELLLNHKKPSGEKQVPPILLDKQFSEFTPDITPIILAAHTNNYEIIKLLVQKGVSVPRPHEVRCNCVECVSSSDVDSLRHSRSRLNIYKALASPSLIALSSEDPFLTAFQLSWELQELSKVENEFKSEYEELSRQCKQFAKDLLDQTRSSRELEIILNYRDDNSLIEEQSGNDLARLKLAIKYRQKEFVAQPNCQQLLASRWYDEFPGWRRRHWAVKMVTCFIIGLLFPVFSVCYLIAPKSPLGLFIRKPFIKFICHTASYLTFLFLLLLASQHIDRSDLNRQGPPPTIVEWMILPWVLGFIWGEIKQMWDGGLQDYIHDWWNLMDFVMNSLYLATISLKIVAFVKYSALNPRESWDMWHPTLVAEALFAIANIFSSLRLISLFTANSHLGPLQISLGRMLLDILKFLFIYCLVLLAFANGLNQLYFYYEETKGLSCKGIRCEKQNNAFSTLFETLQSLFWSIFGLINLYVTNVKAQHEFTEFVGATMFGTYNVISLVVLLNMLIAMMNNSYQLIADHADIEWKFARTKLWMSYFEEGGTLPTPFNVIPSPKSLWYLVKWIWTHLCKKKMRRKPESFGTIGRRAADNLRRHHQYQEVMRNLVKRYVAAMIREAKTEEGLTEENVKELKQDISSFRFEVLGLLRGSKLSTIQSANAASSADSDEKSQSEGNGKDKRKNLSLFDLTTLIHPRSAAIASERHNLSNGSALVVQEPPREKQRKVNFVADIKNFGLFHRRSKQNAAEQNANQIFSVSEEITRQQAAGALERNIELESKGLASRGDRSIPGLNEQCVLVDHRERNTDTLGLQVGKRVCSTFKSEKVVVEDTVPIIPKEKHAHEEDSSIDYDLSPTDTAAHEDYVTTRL
Regarding `CS/C(=C\C(=O)c1ccco1)Nc1ccccc1Cl`, the B-score result is “inactive”.
For `Cc1ccc(N2C(=O)C(NC(=O)c3c(F)cccc3F)(C(F)(F)F)C3=C2CC(C)(C)CC3=O)cc1` (stereo not given), the B-score is 119 (active).
For `CCCCN(CC)C(=O)C1CCCN(S(=O)(=O)c2cccc3nsnc23)C1` (stereo not given) the value was “inactive”.
With `CSc1nnc(C2CCCN(CC(=O)Nc3ccccc3N3CCOCC3)C2)n1C(C)C` (stereo not given), the B-score entry is “inactive”.
On to `NC(=O)C1(N2CCCCC2)CCN(C(=O)c2ccc(C#Cc3ccccc3)o2)CC1`, for which the B-score result is “inactive”.
As to `O=C1c2cccc3cccc(c23)N1CN1CCN(c2ccccn2)CC1`, the B-score was 10 (active).
Take `Cc1ccc(NC(=O)c2cnc(SCC(=O)NCC3CCCO3)n(C)c2=O)cc1` (stereo not given): the B-score result is “inactive”.
As for `O=C1/C(=C\c2cccnc2)CN(Cc2ccccc2)C/C1=C\c1cccnc1`, the B-score result was “inactive”.
Turning to `COCCCNC(=O)/C(C#N)=C/c1c(N2CCCCCC2)nc2ccccn2c1=O`, the B-score result was “inactive”.
With `O=C(CN1CCN(Cc2ccccc2)CC1)Nc1ccc(F)c(F)c1`, the B-score result is “inactive”.
For `CCCCCCCNc1nc(Cl)nc(NCCO)n1` the value was “inactive”; for `CC(C)Oc1ccc(CC(=O)NNC(=S)Nc2ccc(Br)cc2)cc1`, “inactive”.
Regarding `O=C(COc1ccc(Cl)cc1)Nc1ccc2c(c1)OCO2`, the B-score result is “inactive”.
Turning to `CCOc1ccccc1NS(=O)(=O)c1c[nH]c(C(=O)OC)c1`, the B-score result is “inactive”.
For `N#Cc1ncc(C(F)(F)F)cc1Oc1cccnc1` the value was “inactive”.
As for `COc1ccc(N2CCN(S(=O)(=O)CCNC(=O)C34CC5CC(CC(C5)C3)C4)CC2)cc1`, the B-score result was “inactive”.
Regarding `CCN(CC)CCNc1ccc(Cl)cc1[N+](=O)[O-]`, the B-score was 20 (active).
With `COC(=O)c1cc(S(=O)(=O)N2CCC(C(N)=O)CC2)oc1C`, the B-score entry is “inactive”.
For the compound `CCn1cc(CN2CCN(CC(C)(C)C)C(CCO)C2)c2ccccc21` (stereo not given), the B-score result was “inactive”.
Regarding `CN1CCN(c2ccc(CNS(=O)(=O)c3cccc(F)c3)cc2)CC1`, the B-score result is “inactive”.
For `O=C(O)c1ccc(Cn2c(=S)[nH]c3cc(Cl)ccc3c2=O)cc1` the value was “inactive”.
Take `OC(CNCC1CCCO1)Cn1c2ccc(Br)cc2c2cc(Br)ccc21` (stereo not given): the B-score was 17 (active).
In the case of `O=C1c2ccccc2C(=O)c2c1cccc2N1CCN(C/C=C/c2ccccc2)CC1`, the B-score entry was “inactive”.
With `CC1CCCCC1NC(=O)CO/N=C/c1ccc(OC(F)F)cc1` (stereo not given), the B-score entry is “inactive”.
As for `NC(=O)CSc1nnc(NC(=O)c2ccc3ccccc3c2)s1`, the B-score entry was “inactive”.
With `Cc1cc(NC(=O)CCN2CCN(Cc3ccccc3)CC2)ccc1Br`, the B-score was 20 (active).
For the compound `O=C(c1cc(Cl)cc(Cl)c1)N1CCC(=O)N(C(COCc2ccccc2)Cc2ccccc2)CC1` (stereo not given), the B-score was 12 (active).
On to `CCn1cc(C(=O)NCCO)c(=O)c2cc(F)c(N3CCN(C)CC3)cc21`, for which the B-score result was “inactive”.
On to `Cc1ccc(Cl)cc1NC(=O)CN1CCN(S(=O)(=O)N2CCOCC2)CC1`, for which the B-score entry is “inactive”.
`Cc1cccc(Cn2c(N3CCN(c4ccccc4)CC3)nc3c2c(=O)n(C)c(=O)n3C)c1`: the B-score was 41 (active).
Take `CN(C)CCOCCOc1ccc(Cl)c2ccccc12`: the B-score result was “inactive”.
In the case of `COC(=O)C1=C(C)NC2=C(C(=O)c3ccccc32)C1c1ccc(-c2ccc(C(=O)O)cc2)o1` (stereo not given), the B-score was 16 (active).
For `COC(=O)c1ccc(C(=O)OC)c(NC(=S)N2CCN(c3cc(Cl)ccc3C)CC2)c1`, the B-score result was “inactive”.
The entry for `CC(=O)c1c(C)n(-c2ccc(N(C)C)cc2)c2ccc(OCC(N)=O)cc12` is “inactive”; for `CCn1c2ccccc2c2cc(NC(=O)COC(=O)c3cc(S(=O)(=O)N4CCCCC4)ccc3Cl)ccc21` it is “inactive”.
The entry for `Cc1ccccc1CC1(CO)CCCN(Cc2ccc3c(c2)OCCO3)C1` (stereo not given) is “inactive”.
As for `O=C(Nc1cccc(F)c1)c1coc(=O)c(Br)c1`, the B-score result is “inactive”.
As for `N=c1c2c3c(sc2ncn1N)CCCC3`, the B-score result was “inactive”.
For `Cc1ccc(CN(CC(=O)NC2CCCCC2)C(=O)c2csnn2)cc1` the value was “inactive”.
Take `COc1cccc(/C=C/C(=O)OCC(=O)N2CCCc3ccccc32)c1`: the B-score result is “inactive”.
On to `COC(=O)c1cc(C(=O)OCC(=O)Nc2cc(C)on2)cc([N+](=O)[O-])c1`, for which the B-score result is “inactive”.
Turning to `C=CCn1c(SCC(=O)/C(C#N)=C(\C)N)nc2sc(C)c(C)c2c1=O`, the B-score entry was “inactive”.
With `O=C1c2ccccc2C(=O)c2c1cccc2N1CCN(Cc2ccccc2)CC1`, the B-score was 14 (active).
On to `CCOC(=O)N1CCN(C(=O)c2ccc(S(=O)(=O)Nc3cccc(C(F)(F)F)c3)cc2)CC1`, for which the B-score result was “inactive”.
For `Clc1c(OCCCn2ccnc2)ccc2ccccc12` the value was 15 (active); for `O=C(NCc1cccc(Cl)c1)C1CCC(=O)N(C2CC2)C1` (stereo not given), “inactive”; for `CC1(C)CC(=O)C(N=Nc2c(F)cccc2F)=C(O)C1`, “inactive”.
The figure for `COc1ccc(S(=O)(=O)NCCCc2ccccc2)cc1` is 32 (active); for `O=C(Nc1cccc(Cl)c1)c1cc([N+](=O)[O-])ccc1N1CCN(CCO)CC1` it is “inactive”; for `C=CCN(Cc1nc(-c2cc(OC)c3c(c2)OCO3)oc1C)C1CCS(=O)(=O)C1` (stereo not given) it is “inactive”.
For the compound `CCc1c(C)nc(N)n2c(SCC(=O)NC3CCCCC3)nnc12`, the B-score result was “inactive”.
For `O=C(NCC(=O)N1CCN(c2ncc(C(F)(F)F)cc2Cl)CC1)c1ccc(Br)o1`, the B-score result is “inactive”.
For `COc1ccccc1C1C2=C(COC2=O)Nc2cc3c(cc21)OCO3` (stereo not given) the value was “inactive”; for `O=C(N/N=C/c1ccc(OCC2COCCO2)cc1)c1ccc(Br)cc1` (stereo not given), “inactive”; for `OCCNc1nc2ccccc2n1-c1ncnc2sc3c(c12)CCC3`, “inactive”.
With `CN(C)c1ccc(/C=C2\NC(=S)N(Cc3ccccc3)C2=O)cc1`, the B-score was 14 (active).
For `O=C(Nc1cccc(Cl)c1N1CCOCC1)c1cccnc1`, the B-score entry is “inactive”.
For `O=C(c1ccc(NS(=O)(=O)c2ccc3[nH]c(=O)[nH]c3c2)cc1)N1CCCCC1` the value was “inactive”.
Turning to `FC(F)(F)COc1nc(N2CCCCC2)nc(N2CCNCC2)n1`, the B-score was 27 (active).
Turning to `COCCN(CCOC)S(=O)(=O)c1ccc(/C(O)=C(\C#N)c2nc3ccccc3[nH]2)cc1`, the B-score was 11 (active).
For the compound `Cc1cccc(N2CCN(C(=O)c3cnn4c(C(F)F)cc(-c5ccccc5)nc34)CC2)c1C`, the B-score result is “inactive”.
In the case of `COc1ccccc1OCc1ccc(C(=O)N2CCN(C)CC2)o1`, the B-score result is “inactive”.
As to `Cc1cccn2c(=O)c(C=O)c(Nc3ccc(S(N)(=O)=O)cc3)nc12`, the B-score entry is “inactive”.
Consider `CC1CC(C)CN(CCOc2cccc3ccccc23)C1` (stereo not given), for which the B-score was 11 (active).
The entry for `O=C(NCc1cccc(C(F)(F)F)c1)c1cccc(S(=O)(=O)N2CCN(Cc3ccccc3)CC2)c1` is “inactive”; for `Cc1[nH][nH]c(=O)c1N=Nc1ccccc1` it is “inactive”.
On to `Brc1ccccc1/C=N/Nc1nc2ccccc2o1`, for which the B-score entry was “inactive”.
`Cc1c(NC(=O)C(=O)N/N=C/c2cccs2)c(=O)n(-c2ccccc2)n1C`: the B-score result is “inactive”.
As for `O=C(NNC(=O)C1C2CCC(C2)C1C(=O)O)c1ccc(Cl)cc1` (stereo not given), the B-score entry is “inactive”.
On to `COc1cc(C(=S)N2CCOCC2)ccc1O`, for which the B-score was 42 (active).
Regarding `O=C(CSc1ccc(-c2ccc(Br)cc2)nn1)NCC1CCCO1` (stereo not given), the B-score result is “inactive”.
On to `COC(=O)C1=C(C)NC(=O)CC1c1ccccc1OC` (stereo not given), for which the B-score entry was “inactive”.
Turning to `CCOc1ccc(Br)cc1S(=O)(=O)Nc1ccc(C(=O)OC(C)C(=O)N(C)c2ccccc2)cc1` (stereo not given), the B-score entry was “inactive”.
As for `CCn1cc(C(=O)N2CC=C(c3ccccc3)CC2)c(=O)c2ccc(C)nc21`, the B-score entry is “inactive”.
The entry for `Cc1cccc(NC(=O)c2cccc(S(=O)(=O)N3CCCC3)c2)n1` is “inactive”; for `CCc1ccc(/C=N/NC(=O)c2nnn(-c3nonc3N)c2CN2CCc3ccccc32)cc1` it is “inactive”.
Take `Clc1ccc(CN2CCN(/N=C/c3cccnc3)CC2)cc1`: the B-score is 12 (active).
For `CC(=O)Nc1ccc(N2CCOCC2)c(C(=O)Nc2cccc(C)c2)c1` the value was “inactive”; for `NS(=O)(=O)c1ccc(NC(=O)COC(=O)c2cc3ccccc3oc2=O)cc1`, “inactive”; for `COc1ccc([N+](=O)[O-])cc1NC(=O)CC1SC(=Nc2cccc(C)c2C)N(/N=C(\C)c2ccc(C)cc2)C1=O` (stereo not given), “inactive”.
As to `O=C(CN1CCN(C(=O)c2ccco2)CC1)Nc1ccc2c(c1)OCO2`, the B-score result is “inactive”.
Turning to `O=C(Nc1cccc(Cl)c1N1CCOCC1)c1ccc2c(c1)OCCO2`, the B-score entry was “inactive”.
For `CCc1nc2oc3ccccc3c(=O)c2c(=O)n1Cc1ccc(OC)cc1`, the B-score entry is “inactive”.
As to `Cc1ccccc1OC/C(O)=C(\C#N)c1nc2ccccc2[nH]1`, the B-score entry is “inactive”.
Turning to `CC(=O)c1ccccc1OCc1ccc(C(=O)c2ccccc2)cc1`, the B-score entry is “inactive”.
In the case of `CSc1ccccc1NC(=O)CN(C)CC(=O)Nc1ccc(Cl)cc1[N+](=O)[O-]`, the B-score entry is “inactive”.
For `Cc1ccc(C(=O)COC(=O)c2cccc(N3C(=O)c4c(C)nc5ccccc5c4C3=O)c2)cc1C` the value was “inactive”; for `CN1CCC(=O)N([C@H](CO)Cc2ccccc2)CC1`, “inactive”.
Take `O=C(/C=C/c1ccc(Cl)c([N+](=O)[O-])c1)c1ccc(O)cc1`: the B-score result is “inactive”.
The entry for `CN(C)CCNc1ccc(-c2n[nH]c(=O)c3ccccc23)cc1[N+](=O)[O-]` is “inactive”.
For `Brc1c(CSc2nncc3ccccc23)nc2ccccn12`, the B-score result was “inactive”.
Turning to `CC(=O)Nc1ccc(C(=O)CSc2nnc(Cc3ccccc3)o2)cc1`, the B-score entry is “inactive”.
As for `CCn1cc(C(=O)NCC(=O)NC(C)(C)CO)c(=O)c2cc3c(cc21)OCO3`, the B-score result was “inactive”.
For `Cc1c(-c2nn(C)c(=O)c3ccccc23)oc2ccc(F)cc2c1=O`, the B-score entry was “inactive”.
On to `O=C(c1ccco1)N1CCN(C(=O)C2CCCN(S(=O)(=O)c3cccc4nsnc34)C2)CC1` (stereo not given), for which the B-score entry was “inactive”.
Turning to `COC(=O)c1c(CCl)noc1C(=O)NC(C)C`, the B-score result is “inactive”.
As to `CCc1c(C)nc2c(-c3ccccc3)c(C)nn2c1Nc1ccc(NC(C)=O)cc1`, the B-score was 27 (active).
For the compound `CCN(CCn1cccn1)Cc1cn[nH]c1-c1ccc(OC)cc1F`, the B-score entry is “inactive”.
On to `CC(NS(=O)(=O)c1ccc(Br)cc1)C(=O)NCC1CCCO1` (stereo not given), for which the B-score entry is “inactive”.
As to `CC(=O)OCCOCn1cnn2c(=O)c(Br)c(C)nc12`, the B-score result was “inactive”.
The figure for `CCOc1ccc(Nc2nc(Cc3nnc(SCC(=O)c4ccc(C)cc4)o3)cs2)cc1` is 30 (active).
Take `O=c1c2ccccc2oc2nc(C3CCCCC3)n(Cc3ccco3)c(=O)c12`: the B-score was 29 (active).
On to `CCOc1cc(C(=S)N2CCOCC2)ccc1O`, for which the B-score result was “inactive”.
In the case of `Cc1ccc(CN2CCN(/N=C/c3cccnc3)CC2)c(C)c1`, the B-score is 12 (active).
As for `O=C1/C(=C\c2ccsc2)NC(=S)N1c1ccccc1`, the B-score entry is “inactive”.
